Hits are enriched below; roughly 2.4% of the tested compounds scored in any of these assays.
Pol kappa inh-1 – blocks human DNA polymerase kappa activity. Q9UBT6. purified Pol kappa, fluorescent DNA synthesis assay, 10 min. Potency, µM (titrated, usually from 107 µM), actives largely listed as inhibitors. 400,000 tested, 0.53% active. AID 588579
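Inhibition of 10 nM Pol kappa is measured by a fluorescent read-out at 0 and 10 min following addition of 50 nM substrate (final), with a 15-min room-temperature compound preincubation.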
WRN helicase inh – inhibitors of human WRN helicase; Q14191; WRN helicase unwinding, fluorescent forked duplex, kinetic; Potency, µM (highest dose often 114 µM), usual class: inhibitors; 360,000 tested, 0.46% active; AID 651768; also: nearly all actives have a fitted effect of over 55% in size
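Primary qHTS, 1536-well format. 20 nM WRN + compound, 15 min RT; start with 100 nM forked fluorophore/quencher duplex, 2 mM ATP (final); kinetic read ex 525/em 598 nm.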
POLI inh – DNA polymerase iota (human) inhibition; Q9UNA4; Potency, µM (highest dose often 115 µM), hits mostly inhibitors; Pol iota fluorescent replication assay, 10 min; AID 588590; 390,000 tested, 1% active
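Pol iota at 10 nM preincubated 15 min with compounds at room temperature; reaction started with fluorescent substrate, 50 nM final. Fluorescence read kinetically at 0 and 10 min; buffer-only wells as negative control.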
Pol eta inh-1 – inhibitors of human DNA polymerase eta | Q9Y253 | recombinant Pol eta, fluorescent DNA replication assay | Potency, µM (series often up to 114 µM), most hits filed as inhibitors | 390,000 tested, 1.2% active | AID 588591
Target sequence (Q9Y253 whole entry, looked up): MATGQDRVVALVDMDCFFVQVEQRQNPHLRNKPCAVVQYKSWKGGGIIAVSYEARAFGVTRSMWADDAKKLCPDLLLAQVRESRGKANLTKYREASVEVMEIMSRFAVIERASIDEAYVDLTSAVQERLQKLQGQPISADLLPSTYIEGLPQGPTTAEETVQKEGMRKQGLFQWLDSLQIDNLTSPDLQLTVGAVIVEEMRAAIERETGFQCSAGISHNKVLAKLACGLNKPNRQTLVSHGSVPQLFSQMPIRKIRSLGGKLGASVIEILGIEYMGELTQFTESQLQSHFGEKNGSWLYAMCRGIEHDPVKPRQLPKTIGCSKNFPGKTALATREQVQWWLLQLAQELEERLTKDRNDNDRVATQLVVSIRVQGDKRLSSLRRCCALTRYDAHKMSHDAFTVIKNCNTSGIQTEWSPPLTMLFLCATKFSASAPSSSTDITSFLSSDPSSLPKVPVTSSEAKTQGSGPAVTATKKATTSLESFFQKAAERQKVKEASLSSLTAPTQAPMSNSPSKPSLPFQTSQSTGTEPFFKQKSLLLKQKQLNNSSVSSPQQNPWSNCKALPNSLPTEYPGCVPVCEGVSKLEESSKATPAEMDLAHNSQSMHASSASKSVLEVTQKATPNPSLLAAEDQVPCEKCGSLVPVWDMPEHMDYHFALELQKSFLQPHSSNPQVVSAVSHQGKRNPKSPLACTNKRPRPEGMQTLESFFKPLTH
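Pol eta at 10 nM preincubated with compounds 15 min at room temperature; reaction started with fluorescent substrate (50 nM final) and read kinetically at 0 and 10 min.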
POLB inh – DNA polymerase beta (human) inhibition | 340,000 tested, 1.3% active | P06746 | Pol beta primer extension/strand displacement, fluorescence kinetic | Potency, µM (titrated, usually from 114 µM), hits mostly inhibitors
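Homogeneous kinetic assay of primer extension and strand displacement by 10 nM Pol beta, preincubated 15 min at room temperature with compound before 50 nM substrate (final) was added. Read at 0 and 10 min; four-parameter Hill fit.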
FEN1 inhibitor – human FEN1 inhibition. P39748. Recombinant FEN1 flap cleavage, fluorescence, 15 min. Potency, µM (top dose mostly 114 µM), most hits filed as inhibitors. 390,000 tested, 0.35% active; also: nearly all actives have a fitted effect of over 65% in size
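With each library titrated from low to high concentration, compounds met 10 nM FEN1 for 15 min at room temperature before 50 nM substrate was added; readings at 0 and 15 min fed four-parameter Hill curve fits.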
POLI cherry-pick – Inhibitors of human DNA polymerase iota, confirmation; shares compounds with Pol kappa inh-1; Pol iota primer extension, TAMRA/BHQ fluorescence; Potency, µM, actives largely listed as inhibitors; 1,500 tested, 77% active
Pol kappa inh-2 – confirmation of human DNA polymerase kappa inhibitors. Potency, µM, usual class: inhibitors. purified Pol-kappa, fluorescent strand-displacement substrate. 920 tested, 76% active. AID 720501. shares compounds with Pol eta inh-1
Pol eta inh-2 – Pol eta (human) inhibition, cherry-pick confirmation. shares compounds with Pol eta inh-1. Pol eta primer extension, TAMRA/BHQ fluorescence, 10 min. Potency, µM, actives largely listed as inhibitors. 2,600 tested, 64% active
Hits are given with their value; n = inactive; u = inconclusive; x = no result shown; [ ] = dose if it differs, or a comment. Calls follow the shape of the dose curve; as a rule, active = well fitted curve in the direction sought with a large enough effect; inconclusive = small, poorly fitted or top-dose-only effect, or another doubt; inactive = no such curve, though single readings can be large; an effect the other way counts as inactive or inconclusive.

SMILES	Pol kappa inh-1	WRN helicase inh	POLI inh	Pol eta inh-1	POLB inh	FEN1 inhibitor	POLI cherry-pick	Pol eta inh-2	others
CCOc1ccc(C(=O)Nc2ccc3nc(Nc4cccc(C(F)(F)F)c4)cc(C)c3c2)cc1OCC	n	x	n	n	n	n	x	x
CCc1ccc2nc(NC(=O)c3ccc(N4C(=O)CCC4=O)cc3)sc2c1	n	n	n	n	n	n	x	x
Cc1ccc(C(=O)OCC(=O)c2ccc(CC(=O)N3CCOCC3)s2)c(C)c1	18µM	50µM	13µM	16µM	x	n	42	u	Pol kappa inh-2=38
Cc1cc[n+](CC#N)cc1	n	x	n	x	x	n	x	x
Cc1cncn1CCc1nc2c3ccccc3nc(SCC(=O)Nc3cccc(Cl)c3)n2n1	n	n	n	n	n	n	x	x
C/C(=N\Nc1ccc(Cl)c(C(=O)O)c1)c1ccc[nH]1	45µM	u	45µM	14µM	32µM	n	53	27
NS(=O)(=O)c1ccc(CCNC(=O)CCS(=O)(=O)c2ccc(Br)cc2)cc1	n	u	n	20µM	28µM	n	38	43
O=C(CCN1C(=O)/C(=C\C=C\c2ccccc2)SC1=S)Nc1cccc(C(=O)O)c1	79µM	u	n	22µM	50µM	n	75	54
CCc1ccc(-n2nnc(-c3nsc(NC(=O)c4ccccc4Cl)n3)c2C)cc1	n	x	n	n	u	n	x	x
COc1ccc(-c2nc3cnc(N(C)C)nc3n(C)c2=O)cc1	n	x	x	x	x	x	x	x
CCNC(=O)COc1ccc(/C=N/NC(=O)c2cccnc2)cc1OC	n	n	n	n	n	n	x	x
CCOc1ccccc1C(=O)Nc1cc(-c2nc3cccnc3s2)ccc1C	n	x	n	x	n	n	x	x
O=C(C1COc2ccccc2O1)N1CCc2ccccc21 (centres undefined)	u	u	45µM	79µM	32µM	n	75	u
O=S(=O)(c1ccc(C2CCCCC2)cc1)N1CCN(c2cc(Cl)ccc2Cl)CC1	n	x	n	n	n	n	x	x
O=C(NN1C(=O)CSC1=S)C(=O)NN1C(=O)CSC1=S	u	22µM	u	28µM	1.8µM	u	34	21
Cc1ccc(CN(C(=O)COc2ccc(C(C)C)cc2)C2CCS(=O)(=O)C2)o1 (centres undefined)	n	x	n	n	n	n	x	x
CCCCC[C@H](O)/C=C/[C@@H]1[C@@H](C/C=C\CCCC(=O)O)[C@@H](O)C[C@@H]1O	n[19.4 µM]	x	x	x	x	x	x	x
CCN=C1S/C(=C\c2ccc(O)c(OCC)c2)C(=O)N1CC	n	n	n	n	n	n	x	x
CCN(CCCNC(=O)CNC(=O)c1nn(-c2ccc(OC)cc2)c(=O)c2ccccc12)c1cccc(C)c1	n	n	n	n	n	n	x	x
CN(C)Cc1ccccc1-c1cncnc1NCc1cccs1	n	x	x	x	x	x	x	x
Cc1ccc(C(=O)O)cc1-c1ccc(/C=C2\SC(=O)N(CC(=O)Nc3ccccc3)C2=O)o1	u	u	u	18µM	u	50µM	42	48
O=C(CCS(=O)(=O)c1ccc(Br)cc1)NCCc1ccccc1	u	u	50µM	20µM	u	n	u	48	Pol kappa inh-2=17
Cc1ccc(/C=C/C(=O)NCc2ccccn2)o1	45µM	50µM	16µM	3.2µM	18µM	n	19	27	Pol kappa inh-2=15
COc1cccc(/C=C2\SC(=O)NC2=O)c1OCc1ccc(C(=O)O)cc1	n	n	n	n	n	n	x	x
COc1cc2c(cc1OC)C(=O)C(Br)CC2 (centres undefined)	x	50µM	x	20µM	x	x	67	u
SMILES	Pol kappa inh-1	WRN helicase inh	POLI inh	Pol eta inh-1	POLB inh	FEN1 inhibitor	POLI cherry-pick	Pol eta inh-2	others
O=C(CN1C(=O)N/C(=C\c2cccn2-c2cccc(C(=O)O)c2)C1=O)Nc1cccc(Cl)c1	x	x	x	x	x	x	x	x	Pol kappa inh-2=u
COc1ccc(C=C2SC(=O)NC2=O)cc1OC	n	n	n	u	x	n	x	x
O=[N+]([O-])c1cc(/C=N/n2c(-c3cccnc3)n[nH]c2=S)ccc1Cl	u	u	u	20µM	5.6µM	56µM	17	43
O=C(O)c1ccc(/C=C2\COc3ccccc3C2=O)cc1	n	u	u	u	n	n	x	u
N=C1S/C(=C\c2ccc(-c3ccccc3C(=O)O)o2)C(=O)N1c1ccc2c(c1)OCO2	79µM	u	13µM	20µM	25µM	u	67	43	Pol kappa inh-2=19
O=[N+]([O-])c1cc(Cl)cc(/C=N/NC(=S)Nc2ccc(S(=O)(=O)N3CCOCC3)cc2)c1O	u	n[11.6 µM]	u	79µM	u	u	u	u
O=C(COC(=O)C1CC2C=CC1C2)NCc1ccco1 (centres undefined)	40µM	u	14µM	8.9µM	16µM	n	42	48
CC(C)(C)OC(=O)N1CCN(c2nc(-c3cccs3)nc3ccccc23)CC1	n	x	n	x	x	n	x	x
Nc1cc(=O)[nH]c(=S)[nH]1	n	x	n	x	x	n	x	x
COc1ccc(OC)c([N+](=O)[O-])c1C(N)=O	u	u	18µM	50µM	6.3µM	u	21	30
COc1ccc(CNC(=O)COC(=O)c2ccc(S(=O)(=O)NCc3ccco3)cc2)cc1	u	n	50µM	32µM	x	n	u	67
